Cav32 inh – human Cav3.2 channel inhibition, primary screen; O95180; Cav3.2-expressing cells, Fluo-4 calcium fluorescence FDSS; active compounds read low; B-score at 10 µM; actives 4% (n = 100,000); AID 449739;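 active means single-dose well whose peak fluorescence ratio is a statistical outlier from its plate by either plate-standardised score or position-corrected B-score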
PLAP act – activates human placental alkaline phosphatase; actives 1.2% (n = 96,000); purified PLAP enzyme, luminescent substrate read-out; active compounds read high; activation fold at 20 µM; in the data active means activation fold above about 2
Target sequence (P05187 whole entry, looked up): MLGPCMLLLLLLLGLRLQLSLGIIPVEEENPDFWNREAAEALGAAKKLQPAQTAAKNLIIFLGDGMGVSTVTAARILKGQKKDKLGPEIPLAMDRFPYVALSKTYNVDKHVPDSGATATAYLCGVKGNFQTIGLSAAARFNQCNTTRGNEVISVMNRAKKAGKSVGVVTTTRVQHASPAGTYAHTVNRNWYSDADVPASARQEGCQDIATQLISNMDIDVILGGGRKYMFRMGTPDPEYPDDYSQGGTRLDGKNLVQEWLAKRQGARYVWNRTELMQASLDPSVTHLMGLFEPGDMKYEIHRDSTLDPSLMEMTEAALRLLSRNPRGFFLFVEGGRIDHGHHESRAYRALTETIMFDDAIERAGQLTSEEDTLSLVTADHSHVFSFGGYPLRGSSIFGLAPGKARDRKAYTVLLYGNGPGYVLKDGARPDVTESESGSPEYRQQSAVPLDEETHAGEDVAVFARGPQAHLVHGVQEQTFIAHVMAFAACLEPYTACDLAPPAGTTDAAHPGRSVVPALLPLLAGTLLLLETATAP
HER2 expr 66K – lowers expression of human Her2 kinase. SKBR-3 HER2 protein level, AlphaScreen, 18-24 h; active compounds read low. HER2 level % of control, % at 10 µM. P04626. actives 0.69% (n = 65,000);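 active means HER2 level under 5% of the carrier-only control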;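 further: lower value means stronger loss of Her2 protein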
M1 antag – blocks the rat M1 muscarinic receptor response to acetylcholine. CHO-M1 cells, Fluo-4 calcium, ACh EC80 antagonist mode; active compounds read low. actives 3.4% (n = 64,000). B-score at 10 µM. P08482;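 active means calcium fluorescence response, raw or row-and-column corrected B-score, differing from the plate sample mean either way at a set confidence level, mostly lower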
M1 ag – agonists of M1 muscarinic receptor; CHO-M1 cells, Fluo-4 calcium fluorescence, agonist mode; active compounds read high; B-score at 10 µM; actives 3% (n = 64,000);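 active means fluorescence rise, raw or as B-score row- and column-corrected plate score, outside the 99.7% band of its plate's samples, either direction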
Numbers stand for hits; 0 = inactive; - = no result shown. Shown are actives, neighbours in structure and some others; about 7.9% of the full set was active somewhere.

SMILES	Cav32 inh	PLAP act	HER2 expr 66K	M1 antag	M1 ag
Cc1ccc(C)c(NC(=O)CSc2nc3c(c(=O)n2C)SC(C)C3)c1 (stereo not given)	0	0	0	0	0
COCCN(C(=O)CSc1nnc(Nc2ccccc2F)s1)c1c(N)n(Cc2ccccc2)c(=O)[nH]c1=O	0	2.2	-	-	-
CCc1ccc(S(=O)(=O)NCCc2cn3ccsc3n2)s1	0	2	0	0	0
COc1ccccc1CNC(=O)COC(=O)c1n[nH]c2ccccc12	0	2.3	-	-	-
NC(=O)CC(NSc1ccccc1[N+](=O)[O-])C(=O)O (stereo not given)	0	-	-	-	-
Cc1ccc(C)c(NS(=O)(=O)c2cc(C(=O)NCCSC3CCCCC3)ccc2C)c1	-4.53	0	-	-	-
C#CCN(C)Cc1ccccc1	0	-	0	0	0
O=C(COc1ccccc1)Nc1cccc(-c2nc3cc4ccccc4cc3[nH]2)c1	0	0	-	-	-
Cc1sc2nc3c(C(=O)N4CCN(c5ncccn5)CC4)cccn3c(=O)c2c1C	-	-	0	0	0
CCOc1ccc(NC(=O)C23CC4CC(C2)CC(c2ccccc2)(C4)C3)cc1	-1.9	0	-	-	-
Cc1ccc(C)c(S(=O)(=O)NCc2ccc(C(=O)NCc3ccco3)cc2)c1	0	-	-	-	-
COc1ccccc1-c1cc2nc(C)c(CCC(=O)NC(C)CCc3ccco3)c(C)n2n1 (stereo not given)	0	0	-	-	-
COc1ccc2c(c1)c1ncn(CCN3CCCC3)c(=O)c1n2C	-	0	0	0	0
COc1ccccc1NC(=O)c1sc2nc(-c3ccco3)ccc2c1N	0	0	-0.3	0	0
Cc1nn(C)c(C)c1S(=O)(=O)N(CC(=O)NC1CCCCCC1)c1ccc(C(C)C)cc1	0	0	-	-	-
O=C(Cn1nc(C(F)(F)F)c2c1CCCC2)Nc1ccc2c(c1)OCO2	-4.9	0	0	0	0
CC(C)c1ccc(NC(=O)C(c2ccc3c(c2)OCO3)N2CCC3(CC2)OCCO3)cc1 (stereo not given)	-7.5	0	0	0	0
CCCNC(=O)NC(=O)COC(=O)c1ccc(OC)c(S(=O)(=O)N2CCCc3ccccc32)c1	-7.5	0	0	0	0
Cc1cccc(NC(=S)NN2CCN(C)CC2)c1	0	0	-	-	-
CCOC(=O)c1nn(-c2ccccc2)c(-c2ccccc2)c1C(=O)c1ccccc1	0	0	-	-	-
Cc1ccc(-c2nn(CC(=O)O)c(=O)c3ccccc23)cc1	0	-	0	0	0
Fc1ccc(/C=C2\CCCC3=C2Nc2ncnn2C3c2ccc(F)cc2)cc1 (stereo not given)	0	0	-	-	-
CCCCCCNC(=O)CC(c1ccccc1)c1cc(Br)ccc1O (stereo not given)	-5.9	-	-	-	-
N#Cc1c(NC(=O)CSc2n[nH]c(Cc3ccccc3)n2)oc(-c2ccccc2)c1-c1ccccc1	-6.36	0	0	0	0
COc1ccc(/C=C/C(=O)NCC(=O)N/N=C/c2cc(Br)ccc2OCc2ccccc2)cc1	0	0	-	-	-
SMILES	Cav32 inh	PLAP act	HER2 expr 66K	M1 antag	M1 ag
Cc1cccc(C)c1NC(=O)C(c1ccccc1)N1CCC1=O (stereo not given)	0	0	-	-	-
N=c1c2c(-c3ccccc3)c(-c3ccccc3)n(Cc3ccco3)c2ncn1CCO	-7.41	-	-	-	-
Cc1ccc(O)c(NC(=O)c2ccco2)c1	0	0	0	0	0
COc1ccc(CC(=O)Nc2oc(-c3ccccc3)c(-c3ccccc3)c2C#N)cc1OC	-5.56	-	0	0	0
Cc1cc2nc(C3CCN(CC4COc5ccccc5O4)CC3)[nH]c2cc1C (stereo not given)	-6.26	-	0	0	0
CCOc1ccccc1NC(=O)CSc1nnc(Cc2cccn2C)n1-c1ccc(F)cc1	-9.3	0	0	0	0
COc1ccc(C(=O)Nc2cc(C(F)(F)F)ccc2Cl)cc1OC	0	0	-	-	-
CCCOc1ccccc1NC(=O)c1c(-c2ccccc2)noc1C	-4.8	0	0	0	0
Cc1csc(NC(=O)CSc2nnc(Cc3cccn3C)n2-c2ccc(F)cc2)n1	-5.8	0	0	0	0
CCOc1nc(N2CCCCC2)nc(-n2cc(-c3ccccc3)nn2)n1	0	0	-	-	-
O=C(c1ccco1)N1CCN(C(=O)c2cnn3c2NC(c2cccs2)CC3C(F)(F)F)CC1 (stereo not given)	0	0	0	0	0
CCOC(=O)c1ccc(NC(=O)c2nc[nH]c2C(=O)N(CC)CC)cc1	0	-	-	-	-
Cc1nc2cc(N3CCN(C)CC3)c(NC(=O)Cc3ccccc3)cc2c(=O)n1Cc1ccccc1	-7.3	0	0	0	0
Cc1cc(C)nc(SCCn2c(N3CCCCC3)nc3c2c(=O)n(C)c(=O)n3C)n1	0	0	0	0	0
O=C1NCCc2c1[nH]c1c(Cl)ccc(Cl)c21	0	0	0	0	27.8
CSc1nnnn1-c1ccc(C(=O)O)cc1	0	0	-	-	-
